Test results taken from the supplement of paper PMC10849652.
Of roughly 7,900 targets only a part is listed; those with a hit were picked by preference. About 0.6% of all pairs of compound and target were hits. Unmarked numbers belong to inactive results.

Key:
Assay in all cases: log2 fold change, soluble protein after heating vs DMSO (PISA); higher = thermal stabilisation; K562 cells, 10 uM, 30 min; active = over 0.2 and 3.5 SD of the protein, either way, in both replicates (recomputed)
[1] = compound: CS(=O)(=O)c1ccc(-c2cnc(N)c(C(=O)Nc3ccccc3)n2)cc1
In short: (§1)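 Soluble protein was quantified by TMTpro 16plex LC-MS/MS after channel sums were equalised. It was obtained as the supernatant after 21,000xg for 90 min from pooled aliquots of K562 cells (2×10^6 cells/mL, 10 μM compound, 30 min) heated for 3 min across 48°C-58°C and extracted in PBS with 0.5% NP-40 at 4°C. Thermal stability values are relative to control samples and come from duplicates. They are given as log2 fold changes.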

[2] = compound: C[C@@H](Oc1cc(-c2cnn(C3CCNCC3)c2)cnc1N)c1c(Cl)ccc(F)c1Cl [crizotinib]
In short: as §1

[3] = compound: C[C@@H]1COCCN1C2=NC(=NC(=C2)C3(CC3)S(=O)(=O)C)C4=C5C=CNC5=CC=C4
In short: as §1

[4] = compound: C[C@H](C1=CC=C(C=C1)C(=O)NC2=C3C=CNC3=NC=C2)N
In short: as §1

[5] = compound: C[C@H](Nc1ncnc2nc[nH]c12)c1cc2cccc(Cl)c2c(=O)n1-c1ccccc1 [duvelisib]
In short: as §1

[6] = compound: Cc1cc(Nc2cc(CN3CCOCC3)c3nc(C)c(Cc4ccc(Cl)cc4F)n3n2)n[nH]1 [gandotinib]
In short: as §1

[7] = compound: Cc1cc(Nc2cc(N3CCN(C)CC3)nc(Sc3ccc(NC(=O)C4CC4)cc3)n2)n[nH]1 [tozasertib]
In short: as §1

[8] = compound: Cc1cc(SCc2sc(-c3ccc(C(F)(F)F)cc3)nc2C)ccc1OCC(=O)O
In short: as §1

[9] = compound: Cc1ccc(-n2nc(C(C)(C)C)cc2NC(=O)Nc2ccc(OCCN3CCOCC3)c3ccccc23)cc1 [doramapimod]
In short: as §1

[10] = compound: Cc1ccc(C(=O)N(CCCN)[C@@H](c2nc3cc(Cl)ccc3c(=O)n2Cc2ccccc2)C(C)C)cc1 [ispinesib]
In short: as §1

[11] = compound: Cc1ccc(NC(=O)c2ccc(CN3CC[C@H](N(C)C)C3)c(C(F)(F)F)c2)cc1Nc1nccc(-c2cncnc2)n1 [bafetinib]
In short: as §1

[12] = compound: Cc1cccc(CC(=O)N2CCc3c2ccc(-c2cn(C)c4ncnc(N)c24)c3F)n1
In short: as §1

[13] = compound: Cc1cn(-c2cc(NC(=O)c3ccc(C)c(Nc4nccc(-c5cccnc5)n4)c3)cc(C(F)(F)F)c2)cn1 [nilotinib]
In short: as §1

[14] = compound: Cc1nc(Nc2n[nH]c3c2CN(C(=O)N[C@H](CN(C)C)c2ccccc2)C3(C)C)c2sccc2n1
In short: as §1

[15] = compound: Cc1nc(Nc2ncc(C(=O)Nc3c(C)cccc3Cl)s2)cc(N2CCN(CCO)CC2)n1 [dasatinib]
In short: as §1

[16] = compound: Cc1ncc(-c2ccnc(Nc3ccc(S(C)(=O)=O)cc3)n2)n1C(C)C
In short: as §1

[17] = compound: Cn1cc(-c2ccc3c(c2)CCN3C(=O)Cc2cccc(C(F)(F)F)c2)c2c(N)ncnc21
In short: as §1

[18] = compound: Cn1cc(-c2ccc3nnc(C(F)(F)c4ccc5ncccc5c4)n3n2)cn1
In short: as §1

[19] = compound: Cn1cncc1[C@@](N)(c1ccc(Cl)cc1)c1ccc2c(c1)c(-c1cccc(Cl)c1)cc(=O)n2C [tipifarnib]
In short: as §1

[20] = compound: FC(F)(F)c1ccc(/C=C/c2nc(COc3ccc(CCCCn4ccnn4)cc3)co2)cc1 [mubritinib]
In short: as §1

Chain of UniProt P04920 (P04920 whole entry, looked up): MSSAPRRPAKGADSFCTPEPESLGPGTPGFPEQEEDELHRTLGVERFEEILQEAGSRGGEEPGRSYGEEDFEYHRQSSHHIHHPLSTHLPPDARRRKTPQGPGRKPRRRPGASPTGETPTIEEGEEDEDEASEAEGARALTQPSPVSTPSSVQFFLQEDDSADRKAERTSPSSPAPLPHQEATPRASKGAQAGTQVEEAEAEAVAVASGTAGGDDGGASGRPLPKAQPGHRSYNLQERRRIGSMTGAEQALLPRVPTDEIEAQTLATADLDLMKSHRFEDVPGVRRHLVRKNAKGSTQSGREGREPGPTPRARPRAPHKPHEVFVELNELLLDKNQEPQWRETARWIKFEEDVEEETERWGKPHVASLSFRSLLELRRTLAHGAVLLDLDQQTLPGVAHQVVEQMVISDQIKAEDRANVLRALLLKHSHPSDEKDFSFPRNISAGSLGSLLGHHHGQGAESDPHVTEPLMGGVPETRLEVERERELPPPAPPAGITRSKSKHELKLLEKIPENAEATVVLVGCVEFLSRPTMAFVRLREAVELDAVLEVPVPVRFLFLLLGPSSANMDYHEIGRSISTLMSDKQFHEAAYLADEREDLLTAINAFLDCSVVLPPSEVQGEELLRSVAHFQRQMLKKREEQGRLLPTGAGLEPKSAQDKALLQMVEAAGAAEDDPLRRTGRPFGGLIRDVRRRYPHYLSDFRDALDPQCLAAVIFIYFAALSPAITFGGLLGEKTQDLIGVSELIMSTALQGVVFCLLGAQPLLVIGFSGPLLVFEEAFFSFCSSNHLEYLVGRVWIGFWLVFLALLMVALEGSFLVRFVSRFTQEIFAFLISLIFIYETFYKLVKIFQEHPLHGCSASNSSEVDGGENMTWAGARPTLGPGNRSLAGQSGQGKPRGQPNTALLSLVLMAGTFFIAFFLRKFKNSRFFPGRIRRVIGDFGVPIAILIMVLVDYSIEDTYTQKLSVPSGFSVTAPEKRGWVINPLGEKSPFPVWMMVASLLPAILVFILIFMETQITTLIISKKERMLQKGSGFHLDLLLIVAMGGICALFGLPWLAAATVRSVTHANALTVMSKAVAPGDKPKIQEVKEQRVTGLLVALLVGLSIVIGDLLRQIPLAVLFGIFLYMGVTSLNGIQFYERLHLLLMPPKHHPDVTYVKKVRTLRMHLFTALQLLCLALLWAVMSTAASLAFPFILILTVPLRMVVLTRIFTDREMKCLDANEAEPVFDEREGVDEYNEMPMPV
Chain of UniProt Q9P016 (Q9P016 whole entry, looked up): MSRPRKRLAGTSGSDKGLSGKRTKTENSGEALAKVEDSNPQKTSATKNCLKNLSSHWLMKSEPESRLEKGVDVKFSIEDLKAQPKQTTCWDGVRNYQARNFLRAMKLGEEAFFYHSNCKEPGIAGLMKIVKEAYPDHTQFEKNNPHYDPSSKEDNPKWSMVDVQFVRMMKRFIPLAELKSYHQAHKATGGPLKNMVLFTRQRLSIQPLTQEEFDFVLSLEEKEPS
Chain of UniProt P27105 (P27105 whole entry, looked up): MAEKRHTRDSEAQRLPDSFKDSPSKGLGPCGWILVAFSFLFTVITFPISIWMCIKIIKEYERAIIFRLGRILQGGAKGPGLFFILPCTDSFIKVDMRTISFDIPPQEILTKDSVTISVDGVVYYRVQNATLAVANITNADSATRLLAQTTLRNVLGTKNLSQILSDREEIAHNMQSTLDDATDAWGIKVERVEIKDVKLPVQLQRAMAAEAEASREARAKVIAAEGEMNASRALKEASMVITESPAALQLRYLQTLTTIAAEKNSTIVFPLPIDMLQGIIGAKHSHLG
Chain of UniProt P50225 (P50225 whole entry, looked up): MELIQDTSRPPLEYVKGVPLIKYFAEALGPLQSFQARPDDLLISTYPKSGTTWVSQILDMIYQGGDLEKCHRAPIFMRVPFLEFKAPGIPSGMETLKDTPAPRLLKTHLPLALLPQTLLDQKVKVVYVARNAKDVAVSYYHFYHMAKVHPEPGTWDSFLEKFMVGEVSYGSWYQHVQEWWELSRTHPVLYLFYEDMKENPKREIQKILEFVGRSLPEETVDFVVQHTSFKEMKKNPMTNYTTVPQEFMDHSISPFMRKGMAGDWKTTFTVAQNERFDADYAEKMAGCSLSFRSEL
Chain of UniProt Q9UNH7 (Q9UNH7 whole entry, looked up): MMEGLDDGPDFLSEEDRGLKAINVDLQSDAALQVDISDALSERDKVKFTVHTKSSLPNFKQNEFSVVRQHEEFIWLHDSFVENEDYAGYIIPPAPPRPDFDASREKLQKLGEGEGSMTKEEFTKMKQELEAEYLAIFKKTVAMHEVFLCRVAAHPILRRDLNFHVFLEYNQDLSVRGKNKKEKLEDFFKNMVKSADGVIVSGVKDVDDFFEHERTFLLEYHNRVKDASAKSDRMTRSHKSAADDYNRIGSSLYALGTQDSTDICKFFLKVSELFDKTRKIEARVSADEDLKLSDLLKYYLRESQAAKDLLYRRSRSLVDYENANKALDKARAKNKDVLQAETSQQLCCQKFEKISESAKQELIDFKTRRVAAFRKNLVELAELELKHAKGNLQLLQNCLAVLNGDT
Chain of UniProt P31641 (P31641 whole entry, looked up): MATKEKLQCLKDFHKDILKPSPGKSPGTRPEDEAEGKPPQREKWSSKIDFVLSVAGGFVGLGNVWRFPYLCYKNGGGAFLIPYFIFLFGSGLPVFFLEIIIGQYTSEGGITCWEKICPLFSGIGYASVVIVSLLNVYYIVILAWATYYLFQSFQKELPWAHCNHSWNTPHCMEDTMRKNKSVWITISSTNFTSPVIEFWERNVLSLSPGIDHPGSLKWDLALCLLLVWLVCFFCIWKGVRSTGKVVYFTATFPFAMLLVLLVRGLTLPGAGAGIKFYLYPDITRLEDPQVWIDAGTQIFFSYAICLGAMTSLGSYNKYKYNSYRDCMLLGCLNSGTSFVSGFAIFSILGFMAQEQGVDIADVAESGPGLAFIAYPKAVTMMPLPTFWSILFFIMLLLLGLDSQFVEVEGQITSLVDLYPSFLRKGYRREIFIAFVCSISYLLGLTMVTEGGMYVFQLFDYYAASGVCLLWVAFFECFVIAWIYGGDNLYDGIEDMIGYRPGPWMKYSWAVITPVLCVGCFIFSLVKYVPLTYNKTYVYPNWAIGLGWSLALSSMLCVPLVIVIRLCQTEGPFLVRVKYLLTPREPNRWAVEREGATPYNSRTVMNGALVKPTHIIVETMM
Chain of UniProt Q4KMP7 (Q4KMP7 whole entry, looked up): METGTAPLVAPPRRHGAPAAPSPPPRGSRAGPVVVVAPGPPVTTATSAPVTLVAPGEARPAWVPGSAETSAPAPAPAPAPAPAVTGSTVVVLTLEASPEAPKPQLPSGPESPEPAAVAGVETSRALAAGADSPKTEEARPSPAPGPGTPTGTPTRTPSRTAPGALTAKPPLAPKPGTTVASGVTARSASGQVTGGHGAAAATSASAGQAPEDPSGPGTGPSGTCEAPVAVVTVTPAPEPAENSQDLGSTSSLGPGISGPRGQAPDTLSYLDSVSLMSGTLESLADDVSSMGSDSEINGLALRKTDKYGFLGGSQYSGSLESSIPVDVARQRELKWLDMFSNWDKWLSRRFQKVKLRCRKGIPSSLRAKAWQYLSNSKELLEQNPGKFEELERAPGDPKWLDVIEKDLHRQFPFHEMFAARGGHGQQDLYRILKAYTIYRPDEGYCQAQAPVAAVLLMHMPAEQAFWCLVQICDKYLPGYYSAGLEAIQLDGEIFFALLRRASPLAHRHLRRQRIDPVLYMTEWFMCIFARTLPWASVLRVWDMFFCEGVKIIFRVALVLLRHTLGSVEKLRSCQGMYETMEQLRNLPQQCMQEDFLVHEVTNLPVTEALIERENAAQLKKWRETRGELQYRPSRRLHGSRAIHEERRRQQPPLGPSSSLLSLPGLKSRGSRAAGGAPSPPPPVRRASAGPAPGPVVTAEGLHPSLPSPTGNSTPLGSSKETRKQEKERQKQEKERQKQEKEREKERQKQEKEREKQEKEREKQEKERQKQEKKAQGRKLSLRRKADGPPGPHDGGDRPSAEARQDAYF
Chain of UniProt O15198 (O15198 whole entry, looked up): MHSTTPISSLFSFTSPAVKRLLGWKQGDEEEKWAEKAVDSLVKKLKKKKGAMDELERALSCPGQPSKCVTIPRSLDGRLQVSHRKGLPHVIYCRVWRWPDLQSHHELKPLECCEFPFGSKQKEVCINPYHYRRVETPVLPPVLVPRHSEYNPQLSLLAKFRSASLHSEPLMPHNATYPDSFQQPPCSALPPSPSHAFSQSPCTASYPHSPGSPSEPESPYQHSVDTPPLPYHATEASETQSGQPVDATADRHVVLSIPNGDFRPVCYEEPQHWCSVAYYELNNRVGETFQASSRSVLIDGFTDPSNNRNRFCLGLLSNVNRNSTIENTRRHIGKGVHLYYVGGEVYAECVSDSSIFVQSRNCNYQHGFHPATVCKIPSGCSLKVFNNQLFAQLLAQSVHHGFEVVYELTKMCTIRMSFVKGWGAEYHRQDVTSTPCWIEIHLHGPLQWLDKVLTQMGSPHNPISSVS
Chain of UniProt Q01130 (Q01130 whole entry, looked up): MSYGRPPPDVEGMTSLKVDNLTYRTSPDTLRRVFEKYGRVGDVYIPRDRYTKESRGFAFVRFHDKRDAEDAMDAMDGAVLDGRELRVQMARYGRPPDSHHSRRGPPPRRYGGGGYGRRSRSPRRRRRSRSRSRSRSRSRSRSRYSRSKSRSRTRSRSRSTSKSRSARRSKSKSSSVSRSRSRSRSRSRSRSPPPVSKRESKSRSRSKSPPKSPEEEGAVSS
Chain of UniProt Q00059 (Q00059 whole entry, looked up): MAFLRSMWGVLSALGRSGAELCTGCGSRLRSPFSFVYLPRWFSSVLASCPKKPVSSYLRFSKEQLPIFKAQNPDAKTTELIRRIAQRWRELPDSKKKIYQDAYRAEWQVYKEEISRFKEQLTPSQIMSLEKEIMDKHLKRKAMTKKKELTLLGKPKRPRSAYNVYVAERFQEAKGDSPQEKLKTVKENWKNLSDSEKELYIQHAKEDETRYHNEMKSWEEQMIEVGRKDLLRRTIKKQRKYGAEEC

Row | Target | log2 fold change [1] | log2 fold change [2] | log2 fold change [3] | log2 fold change [4] | log2 fold change [5] | log2 fold change [6] | log2 fold change [7] | log2 fold change [8] | log2 fold change [9] | log2 fold change [10] | log2 fold change [11] | log2 fold change [12] | log2 fold change [13] | log2 fold change [14] | log2 fold change [15] | log2 fold change [16] | log2 fold change [17] | log2 fold change [18] | log2 fold change [19] | log2 fold change [20]
1 | TAF9 (UniProt Q16594) | -0.029 | 0.043 | 0.007 | 0.116 | 0.009 | -0.047 | -0.034 | -0.131 | -0.019 | -0.007 | -0.076 | -0.026 | 0.061 | -0.031 | 0.146 | -0.086 | -0.12 | -0.011 | 0.077 | -0.005
2 | SLC4A2 (UniProt P04920) | 0.114 | -0.053 | 0.013 | 0.126 | -0.015 | -0.075 | -0.069 | -0.058 | 0.07 | -0.099 | -0.101 | -0.037 | 0.027 | -0.165 | -0.125 | 0.043 | 0.023 | -0.045 | -0.068 | 0.029
3 | SLC6A6 (UniProt P31641) | 0.021 | 0.04 | -0.026 | -0.021 | 0.06 | -0.049 | -0.091 | -0.042 | -0.063 | -0.028 | -0.001 | -0.018 | 0.064 | -0.015 | -0.069 | 0.068 | -0.011 | -0.006 | 0.002 | 0.024
4 | SNX6 (UniProt Q9UNH7) | -0.169 | -0.323 | -0.014 | -0.033 | -0.277 | -0.5 (active) | -0.118 | 0.061 | -0.036 | -0.281 | -0.132 | 0.138 | -0.214 | 0.012 | -0.176 | -0.47 (active) | 0.094 | 0.019 | -0.045 | 0.058
5 | SMAD2 (UniProt Q15796) | 0.132 | 0.255 | -0.015 | 0.012 | 0.038 | 0.045 | 0.086 | 0.071 | -0.04 | -0.019 | -0.019 | -0.037 | -0.085 | -0.123 | -0.13 | -0.14 | 0.023 | 0.057 | 0.012 | 0.022
6 | SPTBN1 (UniProt Q01082) | 0.018 | 0.042 | 0.008 | 0.039 | 0.016 | -0.039 | 0.046 | 0.094 | 0.021 | 0.03 | 0.064 | -0.017 | -0.01 | -0.145 | -0.043 | 0.054 | -0.009 | -0.007 | -0.045 | -0.075
7 | SLK isoform 2 (UniProt Q9H2G2) | 0.016 | -0.068 | 0.07 | 0.014 | 0.072 | 0.102 | -0.225 | 0.052 | -0.118 | 0.021 | -0.032 | -0.076 | -0.041 | -0.169 | -0.085 | 0.015 | -0.289 (active) | 0.004 | -0.018 | 0.026
8 | THYN1 (UniProt Q9P016) | -0.015 | 0.061 | 0.001 | 0.011 | 0.071 | 0.021 | -0.024 | 0.087 | -0.036 | -0.002 | 0.009 | -0.028 | -0.021 | 0.044 | -0.097 | -0.009 | -0.015 | 0.013 | -0.036 | 0.031
9 | TBC1D10B (UniProt Q4KMP7) | 0.012 | -0.04 | 0.013 | -0.153 | 0 | 0.046 | -0.022 | 0.092 | 0.021 | 0.083 | -0.01 | 0.022 | 0.013 | -0.09 | -0.064 | -0.149 | 0.07 | 0 | 0.039 | 0.013
10 | STOM (UniProt P27105) | 0.086 | -0.005 | -0.035 | 0.182 | 0.011 | 0.268 | -0.015 | 0.01 | -0.006 | -0.29 | -0.01 | 0.043 | 0.039 | -0.007 | 0.039 | -0.03 | -0.043 | 0.055 | 0.031 | -0.008
11 | SRSF2 (UniProt Q01130) | 0.005 | 0.023 | -0.107 | 0.006 | 0.013 | 0.092 | -0.037 | -0.006 | -0.033 | -0.036 | 0.02 | -0.062 | 0.007 | -0.541 (active) | 0.074 | 0.034 | -0.058 | 0 | 0.085 | -0.011
12 | SMAD9 (UniProt O15198) | 0.016 | 0.019 | 0.068 | 0.037 | 0.014 | -0.197 | -0.069 | 0.074 | -0.013 | -0.169 | -0.102 | -0.226 | -0.113 | 0.004 | -0.077 | -0.114 | 0.058 | 0.015 | -0.069 | -0.067
13 | SULT1A1 (UniProt P50225) | -0.019 | 0.065 | 0.065 | -0.073 | -0.101 | -0.029 | 0.006 | 0.035 | 0.016 | -0.018 | -0.067 | 0.222 | -0.072 | -0.065 | -0.172 | -0.002 | 0.333 (active) | 0.353 (active) | -0.097 | -0.069
14 | SLC25A38 (UniProt Q96DW6) | 0.146 | 0.105 | 0.045 | 0.002 | 0.088 | -0.035 | -0.003 | -0.058 | 0.001 | 0 | -0.08 | -0.03 | -0.03 | 0.023 | 0.143 | -0.114 | 0.022 | 0.019 | 0.043 | 0.052
15 | SRPRA (UniProt P08240) | 0.066 | 0.036 | 0.061 | 0.01 | 0.036 | -0.042 | -0.009 | 0.063 | -0.044 | 0.045 | 0.143 | 0.138 | 0.066 | 0.04 | -0.105 | 0.123 | 0.054 | -0.037 | -0.141 | 0.227 (active)
16 | TFAM (UniProt Q00059) | -0.071 | 0.058 | -0.153 | 0.117 | -0.04 | 0.176 | 0.036 | -0.034 | 0.022 | -0.117 | 0.034 | 0.013 | -0.025 | 0.023 | 0.077 | 0.003 | -0.048 | -0.038 | 0.039 | -0.068
